Test in all cases: NCI-60 one-dose screen, 48 h (100 = growth as untreated, 0 = no growth, -100 = all killed)
What all share (conditions): 10 µM unless noted

Experiment [1] concerns NCI-H23 lung.
Experiment [2] deals with NCI-H226 lung.
Experiment [3] deals with NCI-H322M lung.
Experiment [4] concerns HOP-62 NSCLC.
For experiment [5], the system named is NCI-H460 lung.
In experiment [6] the test system is NCI-H522 lung.
Experiment [7] deals with 786-0 renal.
Experiment [8] has as its system COLO 205 colon.
Experiment [9] deals with DU-145 prostate.
Experiment [10] relates to K-562 leukemia.
Experiment [11] relates to MALME-3M melanoma.
The subject of experiment [12] is MDA-MB-231 breast.
Experiment [13] deals with SF-268 CNS.
The subject of experiment [14] is SF-295 CNS.
Experiment [15] deals with SF-539 CNS.
The test system of experiment [16] is M14 melanoma.
The subject of experiment [17] is HOP-92 NSCLC.
Experiment [18] relates to A549/ATCC NSCLC.
Experiment [19] has as its system RXF 393 renal.
Experiment [20] relates to UACC-257 melanoma.

The panel holds about 83,000 compounds, 20% with a hit somewhere; the sample as a whole holds those more often.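 Method: cells in 96-well plates; compound added at one concentration; 48 h incubation; percent growth measured; values under 10 scored active.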 Unmarked numbers belong to inactive results. Active and inactive are the calls of the source.

Take `O=C1C=CC(O)=CC1=P(c1ccccc1)(c1ccccc1)c1ccccc1`: the growth in [1] is 94.6%; in [2] it was 88.8%; in [3], 83.3%; in experiment [4], 99.7%; in [5], 73.6%; in [6], 81.8%. Further, the growth in experiment [7] was 87.9%; in experiment [8], 105%; in experiment [9] it was 114%; in [10], 88.8%; in experiment [11] it was 59.5%; in experiment [12], 81.3%. The growth in experiment [13] is 100%; in experiment [14] it was 107%; in [15] it was 86.9%; in experiment [16] it was 100%.
As to `C(=N\Nc1ccc2ccccc2n1)/c1ccccn1`, the growth in [1] was 32.4%; in [2], 10.9%; in experiment [3], -5.75% (active); in [4], 6.17% (active); in [17] it was 42.2%; in experiment [6], 20.2%. In addition, the growth in experiment [18] was 8.26% (active); in experiment [7], 22.1%; in experiment [8] it was 20%; in experiment [9], 22.7%; in experiment [10] it was 15.4%; in experiment [11], -23.6% (active). The growth in experiment [12] was 30.5%; in experiment [19], 16.7%; in [13] it was 16.7%; in experiment [14], 14.7%; in experiment [15] it was -14.2% (active); in experiment [20], -3.38% (active). In addition, the growth in experiment [16] is -8.17% (active).
As to `O=[N+]([O-])c1cc(-c2ccccc2)c(O)c([N+](=O)[O-])c1`, the growth in [1] is 83.7%; in experiment [2], 82.5%; in [3], 126%; in [4], 92.5%; in [5], 65.9%; in [18] it was 86.8%. In addition, the growth was 106% in experiment [8]; 107% in experiment [9]; 68.9% in experiment [10]; 120% in experiment [11]; 71.3% in [12]; 99.1% in experiment [19]. The growth in experiment [13] was 79%; in experiment [15], 84.7%; in experiment [20] it was 94.9%; in experiment [16] it was 101%.
For `Nc1cccc2cccc([N+](=O)[O-])c12`, the growth in experiment [1] is 101%; in [2] it was 94.8%; in [3] it was 114%; in experiment [4], 97.8%; in experiment [5] it was 112%; in experiment [6], 104%. Also, the growth was 106% in experiment [18]; 100% in [7]; 94.1% in experiment [8]; 118% in experiment [9]; 111% in [11]; 110% in experiment [19]. In addition, the growth was 109% in experiment [13]; 95.6% in [14]; 113% in experiment [15]; 100% in experiment [20]; 107% in experiment [16].
As for `Oc1ccc2ccccc2c1N=Nc1ccccn1`, the growth is 42.6% in experiment [1]; 19.1% in [2]; 47.8% in experiment [3]; 30.1% in [4]; 17.4% in experiment [5]; 53.5% in experiment [18]. Further, the growth in experiment [7] is 7.32% (active); in experiment [8], 15.9%; in [9] it was 50.2%; in [10], 15.2%; in [11], 59.7%; in experiment [12], 36.3%. The growth in [19] is 38.3%; in [13], 36%; in [14], 26.8%; in [15] it was 15.7%; in [20], 17.6%; in experiment [16], 15.6%.
Turning to `O=C1c2ccccc2Cc2cccc(Cl)c21`, the growth in [1] was 95.5%; in experiment [2], 94.6%; in experiment [3] it was 85.4%; in [4], 98.8%; in [5], 117%; in experiment [6], 85.8%. Further, the growth was 91.7% in experiment [18]; 89.1% in experiment [7]; 91.5% in experiment [10]; 94.2% in [11]; 95.4% in experiment [12]; 89.7% in experiment [19]. Besides, the growth in [13] was 93%; in experiment [14] it was 90.9%; in experiment [15], 98.1%; in [20] it was 104%; in experiment [16] it was 111%.
As for `CCOC(=O)NC(/C=C/c1ccccc1)NC(=O)OCC`, the growth in experiment [1] was 102%; in experiment [2] it was 102%; in [3], 104%; in experiment [4] it was 100%; in experiment [5], 108%; in experiment [6], 100%. In addition, the growth in [18] is 95.7%; in experiment [7], 103%; in experiment [8], 112%; in experiment [9], 109%; in experiment [10] it was 107%; in experiment [11], 109%. The growth was 121% in [19]; 101% in [13]; 104% in [14]; 98.9% in experiment [15]; 98.3% in experiment [20]; 103% in experiment [16].
Take `N#Cc1c2ccccc2nc2ccccc12`: the growth in experiment [1] is 100%; in [2], 93.8%; in [3], 110%; in experiment [4] it was 108%; in experiment [5] it was 101%; in [6], 101%. Besides, the growth in experiment [18] is 92.8%; in experiment [7], 97.7%; in experiment [8] it was 107%; in [9], 112%; in [10] it was 106%; in [12] it was 99.4%. The growth in [13] was 105%; in experiment [14], 98.7%; in [20], 95.2%; in [16], 120%.
Turning to `O=C(Nc1ccc(Cl)c(Cl)c1)OCc1ccco1`, the growth in experiment [1] is 58.5%; in experiment [2], 63.9%; in experiment [3] it was 56.6%; in [4], 49.3%; in experiment [17] it was 58.9%; in [6], 5.5% (active). In addition, the growth in [18] is 34.9%; in experiment [7], 57.5%; in [8] it was 64.8%; in [9], 54.8%; in [10], 15.8%; in experiment [11], 68.6%. The growth in experiment [12] is 52.2%; in experiment [19] it was 56%; in experiment [13], 47.8%; in experiment [14], 31.6%; in [15] it was 41.8%; in experiment [20], 62.6%. Besides, the growth in experiment [16] is 44.9%.
